Source: publication PMC4336329 (PLoS ONE, 2015)
The campaign covered roughly 310,000 compounds. About 14,000 (4.5%) showed an effect of 50% or more. Effects have a minus sign here. Only a selection was taken, and strong results are over-represented in it overall.

Biological target: human ether-à-go-go-related gene (hERG) potassium channel (human, UniProt Q12809)
Experiment: primary screen, population patch clamp on CHO cells stably expressing hERG; higher = less effect of the substance
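Note: peak tail current of the secondary pulse compared with the same well before compound.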

Chain of human ether-à-go-go-related gene (hERG) potassium channel (Q12809 whole entry, looked up): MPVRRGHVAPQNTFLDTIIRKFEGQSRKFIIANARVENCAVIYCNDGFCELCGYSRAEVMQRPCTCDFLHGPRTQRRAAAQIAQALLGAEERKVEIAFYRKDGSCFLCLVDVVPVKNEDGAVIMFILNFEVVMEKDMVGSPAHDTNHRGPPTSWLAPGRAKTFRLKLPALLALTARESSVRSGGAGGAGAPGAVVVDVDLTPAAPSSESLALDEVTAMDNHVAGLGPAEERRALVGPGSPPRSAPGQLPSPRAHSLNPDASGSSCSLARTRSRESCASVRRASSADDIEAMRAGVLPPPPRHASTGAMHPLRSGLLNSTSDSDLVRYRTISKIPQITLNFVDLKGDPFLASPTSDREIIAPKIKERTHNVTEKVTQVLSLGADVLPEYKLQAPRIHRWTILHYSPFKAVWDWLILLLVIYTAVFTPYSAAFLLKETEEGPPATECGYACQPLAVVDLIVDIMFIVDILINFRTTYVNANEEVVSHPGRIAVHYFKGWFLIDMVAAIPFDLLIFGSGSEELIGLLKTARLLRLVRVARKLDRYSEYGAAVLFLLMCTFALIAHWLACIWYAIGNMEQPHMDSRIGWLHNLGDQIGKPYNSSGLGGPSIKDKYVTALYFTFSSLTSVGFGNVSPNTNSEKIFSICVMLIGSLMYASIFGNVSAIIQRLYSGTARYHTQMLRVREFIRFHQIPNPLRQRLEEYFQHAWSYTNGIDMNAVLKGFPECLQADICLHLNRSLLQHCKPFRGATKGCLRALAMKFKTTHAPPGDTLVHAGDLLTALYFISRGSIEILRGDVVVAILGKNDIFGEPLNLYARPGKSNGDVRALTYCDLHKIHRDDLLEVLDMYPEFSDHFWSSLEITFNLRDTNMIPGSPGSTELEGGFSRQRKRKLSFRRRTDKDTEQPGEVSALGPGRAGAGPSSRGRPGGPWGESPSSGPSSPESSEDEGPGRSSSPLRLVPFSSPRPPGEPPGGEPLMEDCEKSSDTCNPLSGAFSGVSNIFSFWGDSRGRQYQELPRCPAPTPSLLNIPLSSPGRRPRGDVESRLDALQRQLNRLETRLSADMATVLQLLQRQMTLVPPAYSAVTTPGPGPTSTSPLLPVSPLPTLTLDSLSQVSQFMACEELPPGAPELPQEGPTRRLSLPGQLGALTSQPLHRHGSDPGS

| Structure (SMILES) | hERG current change (%, negative = inhibition) at 10uM |
| --- | --- |
| COc1ccc(-c2csc3ncnc(N4CCN(S(=O)(=O)c5cccc(F)c5)CC4)c23)cc1 | -3.5% |
| COc1ccccc1NCc1ccc([N+](=O)[O-])s1 | -47.7% |
| CCCn1nc(C(=O)NCCc2ccc(S(N)(=O)=O)cc2)c2ccccc2c1=O | -15.8% |
| Nc1ncc([N+](=O)[O-])s1 | 19.6% |
| CCCCNc1ccc(C(=O)OCCN(C)C)cc1.Cl | -11.6% |
| CC1CCCN(C(=O)CSc2nnc3ccccn23)C1 (stereo not shown) | 4.63% |
| O=C1C(=O)N(CCS(=O)(=O)c2ccccc2)c2ccc(F)cc21 | 8.67% |
| CCOC(=O)CSc1nnc(CCc2nc3ccccc3[nH]2)n1C | -0.184% |
| CCOC(=O)c1cc2c(=O)n3cccc(C)c3nc2n(CCCOC)c1=NC(=O)c1cccnc1 | -78.6% |
| COc1cccc2c1OCC([C@@H]1C[C@H]3CN(Cc4cccc(Cl)c4)C(=O)[C@]34CCCN14)=C2 | -45.2% |
| CC(=O)c1ccc(N2CCN(C(=O)COc3ccc4c(c3)CCC4)CC2)cc1 | -34% |
| O=C(O)Cc1ccc(NC(=O)C2CC=CCC2C(=O)O)cc1 (stereo not shown) | 23.7% |
| COc1ccc([N+](=O)[O-])cc1Nc1c2ccccc2nc2ccccc12 | 9.54% |
| Cc1ccc(NC(=O)C2CCC(CNC(=O)[C@@H]3Cc4ccccc4CN3)CC2)cc1 (stereo partly shown) | -25.8% |
| CCCCc1c(C)nc2ccccc2c1SCCC#N | -50.6% |
| CCOC(=O)C(C)Oc1ccc2c(-c3cccc([N+](=O)[O-])c3)cc(=O)oc2c1 (stereo not shown) | -62.4% |
| N#Cc1c(NCCCO)nc(NCc2ccccc2)c2c1CCN(Cc1ccccc1)C2 | -43.4% |
| CC(O)CNCc1ccc(Cl)cc1Cl.Cl (stereo not shown) | 12.3% |
| O=S(=O)(c1ccc(SCc2ccc(Cl)cc2)nc1)N1CCCC1 | -8.21% |
| O=C(CN1C(=O)C2CCCCC2C1=O)Nc1ccc(OC(F)F)c(Cl)c1 (stereo not shown) | -2.68% |
| CCCOC(=O)c1ccc(NC(=O)C(=O)NCC2CCCO2)cc1 (stereo not shown) | 4.7% |
| Cc1cc(C)cc(NC(=S)N(CCCN2CCN(C)CC2)Cc2cccs2)c1 | -63.3% |
| O=C(c1ccc(Br)c([N+](=O)[O-])c1)N1CCN(Cc2ccccc2)CC1 | -61.2% |

| Structure (SMILES) | hERG current change (%, negative = inhibition) at 10uM |
| --- | --- |
| O=C(NC1CCN(Cc2ccccc2)CC1)c1ccccc1Cl | 1.15% |
| CCCCc1ccc(NC(=O)CSc2nc(=O)n(CCN3CCOCC3)c3c2CCC3)cc1 | -66.5% |
| O=c1cc(CSc2ccccc2)[nH]c2ccccc12 | 8.17% |
| COc1ccc(-n2ccnc2CN2CCCC(CO)(Cc3cccc(OC)c3)C2)cc1 (stereo not shown) | -24.2% |
| COc1ccc(Nc2ncnc3c2c(C)c(C)n3CCCN(C)C)cc1 | -32.7% |
| CCC(CC)c1nnc(NC(=O)c2cc(-c3ccccc3)nc3ccccc23)s1 | 9.31% |
| CC(C)(C)NC(=O)COc1coc(CN2CCN(C(=O)c3ccco3)CC2)cc1=O | 20.1% |
| COC(=O)c1ccc(N2CCN(C)CC2)c(NC(=O)COc2ccccc2)c1 | -43.9% |
| O=c1[nH]c(CSc2nc3ccccc3[nH]2)nc2c1cnn2-c1ccccc1 | -17.6% |
| Cc1nnc(NC(=O)CSc2nnc(CNC(=O)c3ccc(S(=O)(=O)N(C)C)cc3)o2)s1 | 22.6% |
| O=C(c1ccco1)N1CCN(Cc2nc(-c3cccs3)no2)CC1 | -38.1% |
| c1ccc(CN2CCN(c3nc4ccccc4s3)CC2)cc1 | 11.8% |
| Cc1nnc(SCC(=O)Nc2ncc(Cl)cc2Cl)n1Cc1ccccc1 | -15.6% |
| CC1=C(C(=O)OCc2ccccc2)C(c2ccccc2Cl)NC(=O)N1CCCCCC(=O)O (stereo not shown) | -12.4% |
| CCOC(=O)CSc1ccc2nnc(-c3cccnc3)n2n1 | -31% |
| O=C(CN1CCCC1)N/N=C/c1ccc(-c2cccc(Cl)c2)o1 | -62.2% |
| Cc1ccc(N2C(=O)C3CC(c4ccccc4)=C4C5C=CC(C6C(=O)N(c7ccc(C)cc7)C(=O)C56)C4C3C2=O)cc1 (stereo not shown) | -73.6% |
| CCC(=O)Nc1ccc2c(c1)nc(CN1CCN(C(C)=O)CC1)n2C | -0.94% |
| COC(=O)CCCn1nc(NC(=O)COc2ccc(F)cc2)cc1C | -5.47% |
| O=C(O)C1CCCCC1C(=O)NCCCN1CCOCC1 (stereo not shown) | -1.05% |
| N#C/C(C(=O)NCc1ccccc1)=C1/N=C(NC(=O)c2ccco2)c2ccccc21 | 10.3% |
| COc1cc2ccccc2cc1C(=O)N(CCN(C)C)c1nc2ccc(C)cc2s1.Cl | -11.2% |
| CCN(CC)CC#CC(O)(c1ccccc1)c1ccccc1 | -42.5% |

| Structure (SMILES) | hERG current change (%, negative = inhibition) at 10uM |
| --- | --- |
| COc1ccc(S(=O)(=O)N2CCN(c3nc(C)cc(C)n3)CC2)cc1 | 2.96% |
| COc1ccc(CCN=C2SCC(=O)N2C)cc1OC | -4.8% |
| O=C(OCC(=O)N1CCCc2ccccc21)c1ccccc1NCCO | -15.9% |
| Br.CC1(C)OC(c2ccccc2)=C/C(=C/C=Nc2ccccc2)O1 | -12.9% |
| CCN(CC)CCCNC(=O)C1CCN(C(=O)c2cc3sccc3n2Cc2ccc(F)cc2)CC1 | -2.11% |
| O=C(CN1C(=O)COc2ccccc21)c1cccc(Cl)c1 | -14.4% |
| O=S(=O)(NCc1ccccc1)c1ccc(-n2cccn2)cc1 | -16.6% |
| Cc1ccc(OCC(=O)N/N=C\c2cccn2C)c([N+](=O)[O-])c1 | -8.65% |
| CC1(C)CC(=O)C2=C(C1)Oc1ncn(CCO)c(=N)c1C2c1ccccc1 (stereo not shown) | -35.3% |
| O=c1cc(CCl)nc2sc3ccccc3n12 | 8.04% |
| CC(CN1CCN(Cc2ccccc2)CC1)c1ccccc1.O=C(O)C(=O)O (stereo not shown) | -14% |
| CN(C)S(=O)(=O)Oc1ccccc1C(=O)Nc1ccc(F)cc1F | 2.34% |
| CC(C)c1ccc(/C=N/N2CCCCC2)cc1.O=C(O)C(=O)O | -84.3% |
| CC(CC(=O)Nc1ccc(S(=O)(=O)Nc2ncccn2)cc1)c1ccccc1 (stereo not shown) | 6.78% |
| O=C(c1ccccc1)c1ccc(C(=O)N2CCN(c3ccccc3Cl)CC2)cc1 | -13.3% |
| COc1ccc(NC(=O)CCCn2c(=O)c3sccc3n(Cc3ccccc3)c2=O)cc1 | -20.8% |
| CCOc1ccc(-c2cnc3ccccc3n2)cc1 | 14.3% |
| O=C(c1ccc(Cl)c(S(=O)(=O)N2CCCC2)c1)N1CCN(c2ccccc2F)CC1 | -20.6% |
| Cc1cc2cc(CCNC(=O)C(C)C)c(=O)[nH]c2cc1C | 2.03% |
| O=C(c1cccs1)N(CC1CCCO1)c1nc(-c2ccccc2)cs1 (stereo not shown) | 2.57% |
| O=C(Nc1ccccc1N1CCN(C(=O)c2ccccc2)CC1)c1cc(Br)ccc1Cl | -55.6% |
| Cc1cccc(N2CCN(C(=O)CC(NC(=O)c3ccccc3Cl)c3ccccc3)CC2)c1C (stereo not shown) | -59.9% |
| COc1ccc(-n2c(Cc3cccc([N+](=O)[O-])c3)nc3ccccc3c2=O)cc1 | -69.4% |

| Structure (SMILES) | hERG current change (%, negative = inhibition) at 10uM |
| --- | --- |
| CCCCN(C)C(=O)C1CCN(C/C(C)=C/c2ccccc2)CC1.O=C(O)C(=O)O | -73.4% |
| COc1ccc(/C=C(\C#N)C(=O)NCc2ccccc2)cc1 | 19.4% |
| CC(C)C(=O)c1cn(Cc2ccc(C#N)cc2)c2ccccc12 | -75.6% |
| CC(CCc1ccc(O)cc1)NCCc1ccc(O)c(O)c1.Cl (stereo not shown) | -13.9% |
| CS(=O)(=O)N(CC(=O)Nc1ccc(S(=O)(=O)N2CCOCC2)cc1)c1cccc(F)c1 | -9.72% |
| Cc1cnc2cc(Cl)c(Cl)cc2n1 | 18.2% |
| COc1ccc(C2c3ccc4ccccc4c3Oc3ncn(CCO)c(=N)c32)cc1 (stereo not shown) | -74.2% |
| CCOc1cccc(N(C(=O)c2ccco2)C(C(=O)NC2CCCC2)c2cccnc2)c1 (stereo not shown) | 0.854% |
| Cc1ccc(-n2cc(CCCCCCCCC(=O)O)nn2)cc1 | -12.3% |
| CCOC(=O)c1c(CN2CCN(C)CC2)n(C)c2cc(Br)c(OC)cc12 | -50.4% |
| CCN(CC)C(=O)CN1CCC(n2c(C)nc3cc(C(F)(F)F)ccc32)CC1 | -32.8% |
| COc1ccccc1Nc1nc(-c2ccccc2)nc2ccccc12 | 23.5% |
| COc1ccc(OC)c2[nH]c(C(=O)N3CCC(C(=O)O)CC3)cc12 | 24.6% |
| CCC(C)NC(=O)CSC1=Nc2ccccc2C2=NC(c3ccccc3)C(=O)N12 (stereo not shown) | -55.3% |
| COCC(=O)Nc1sc2c(c1C(=O)OC)CCCC2 | -11.7% |
| Cc1ccc2[nH]c(=O)c(C(c3nnnn3C3CCCC3)N(Cc3cccnc3)Cc3ccco3)cc2c1 (stereo not shown) | -5.71% |
| COC(=O)C1=C(C)N(CCc2ccc(OC)c(OC)c2)C(=O)C1 | 18.5% |
| Cc1nnc(NC(=O)CSc2ccc3nnc(-c4ccccn4)n3n2)s1 | -9.79% |
| CN1CCN(Cc2cn(C)c3ccccc23)CC1CCO (stereo not shown) | 25.5% |
| Cc1ccc(C(C(=O)NC2CCCC2)N(C(=O)CNC(=O)c2cccs2)c2cccnc2)o1 (stereo not shown) | -11.1% |
| CCN(CC)CCNC1=NCCn2c1cc1cc(OC)ccc12.Cl | -66.6% |
| CNC(=O)COc1coc(CN2CCN(C(=O)c3ccco3)CC2)cc1=O | 7.13% |
